# Measurements as given in the supplement of paper PMC10849652.
# Of roughly 7,900 targets only a part is listed; those with a hit were picked by preference. About 0.6% of all pairs of compound and target were hits. Values without a mark were called inactive.
# Legend:
# Test in all cases: log2 fold change, soluble protein after heating vs DMSO (PISA); higher = thermal stabilisation; K562 cells, 10 uM, 30 min; active = over 0.2 and 3.5 SD of the protein, either way, in both replicates (recomputed)
# [1] = compound: C#Cc1cccc(Nc2ncnc3cc(OCCOC)c(OCCOC)cc23)c1 [erlotinib]
# Summary of the method: (§1)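 K562 cells at 2×10^6 cells/mL were treated for 30 min with 10 μM compound, and aliquots were heated for 3 min over 48°C-58°C before pooling. Extraction used PBS with 0.5% NP-40 at 4°C, and soluble protein was the supernatant after 21,000xg for 90 min, measured by TMTpro 16plex LC-MS/MS with channel sums equalised. Thermal stability values, relative to control samples and from duplicates, are log2 fold changes.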
# [2] = compound: C/C(=N\NC(=O)C1=CC(=CC=C1)S(=O)(=O)N2CCOCC2)/C3=C(C=CC(=C3)Cl)O
# Summary of the method: as §1
# [3] = compound: C1=CC(=C(C=C1Cl)C2=NC3=NC=CN=C3C(=N2)NC4=CC=NC=C4)F
# Summary of the method: as §1
# [4] = compound: C1=CC(=CC=C1C2=NC3=C(N2)C=C(C=C3)C(=O)N)OC4=CC=C(C=C4)Cl
# Summary of the method: as §1
# [5] = compound: C1=CC2=C(C=CC(=C2)/C=C\3/C(=O)NC(=NCC4=CC=CS4)S3)N=C1
# Summary of the method: as §1
# [6] = compound: C1=CC2=NC=CN=C2C=C1/C=C/3\C(=O)NC(=O)S3
# Summary of the method: as §1
# [7] = compound: C1=CC=C(C=C1)C2=NC(=C(N2)C3=CC=NC=C3)C4=CC(=C(C=C4)Cl)O
# Summary of the method: as §1
# [8] = compound: C1=CC=C2C(=C1)C3=NNC4=CC=CC(=C43)C2=O
# Summary of the method: as §1
# [9] = compound: C1CCN(C1)C(=O)NC2=CC=CC(=C2)NC3=NC=C(C(=N3)NCCC4=CN=CN4)Br
# Summary of the method: as §1
# [10] = compound: C1CN(CCC1(CC2=CC=C(C=C2)Cl)N)C3=NC=NC4=C3C=CN4
# Summary of the method: as §1
# [11] = compound: C1COCCN1CCN2C3=CC=CC=C3N=C2NC(=O)C4=CC(=CC=C4)[N+](=O)[O-] [IRAK-1-4 Inhibitor I]
# Summary of the method: as §1
# [12] = compound: C=CC(=O)N1CCC[C@@H](n2nc(-c3ccc(Oc4ccccc4)cc3)c3c(N)ncnc32)C1 [ibrutinib]
# Summary of the method: as §1
# [13] = compound: CC(=O)c1cnc2ccc(-c3cc(Cl)c(O)c(Cl)c3)nc2c1N[C@H]1CC[C@H](CN(C)C)CC1
# Summary of the method: as §1
# [14] = compound: CC(C)(C)Cn1c(N)nc2ccc(-c3[nH]c(C(C)(C)C)nc3-c3ccc(F)cc3)nc21 [ralimetinib]
# Summary of the method: as §1
# [15] = compound: CC(C)(O)CC(=O)NCCn1ccc2ncnc(Nc3ccc(Oc4cccc(C(F)(F)F)c4)c(Cl)c3)c21
# Summary of the method: as §1
# [16] = compound: CC(C)C1=C2N=C(C=C(N2N=C1)NCC3=CC=CC=C3)NCCCCCCN
# Summary of the method: as §1
# [17] = compound: CC(C)C[C@@H](C=O)NC(=O)[C@H](CC(C)C)NC(=O)[C@H](CC(C)C)NC(=O)OCc1ccccc1
# Summary of the method: as §1
# [18] = compound: CC(C)N(C[C@H]1O[C@@H](n2cnc3c(N)ncnc32)[C@H](O)[C@@H]1O)[C@H]1C[C@@H](CCc2nc3cc(C(C)(C)C)ccc3[nH]2)C1 [pinometostat]
# Summary of the method: as §1
# [19] = compound: CC1=C(C(CC(=O)N1)C2=CC=C(C=C2)C(F)(F)F)C(=O)NC3=C(C=C4C(=C3)C=NN4)F
# Summary of the method: as §1
# [20] = compound: CC1=C(C2=C(C=C1)C(=O)C3=CC=CC=C3N2CCCN)C
# Summary of the method: as §1
# Sequence of UniProt O75439 (O75439 whole entry, looked up): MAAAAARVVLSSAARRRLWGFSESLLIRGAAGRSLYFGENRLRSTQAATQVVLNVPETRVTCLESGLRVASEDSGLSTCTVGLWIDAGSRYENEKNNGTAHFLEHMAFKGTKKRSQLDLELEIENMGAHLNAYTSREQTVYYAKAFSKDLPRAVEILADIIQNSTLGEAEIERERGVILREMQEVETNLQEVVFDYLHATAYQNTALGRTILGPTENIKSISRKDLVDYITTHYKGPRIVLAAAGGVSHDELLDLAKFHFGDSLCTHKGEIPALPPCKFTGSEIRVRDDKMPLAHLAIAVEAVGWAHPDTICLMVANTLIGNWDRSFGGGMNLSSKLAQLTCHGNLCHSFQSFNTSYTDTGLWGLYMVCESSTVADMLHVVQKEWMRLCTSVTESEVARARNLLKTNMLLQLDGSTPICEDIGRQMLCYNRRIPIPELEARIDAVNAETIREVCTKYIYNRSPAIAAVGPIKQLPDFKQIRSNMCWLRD
# Sequence of UniProt P48426 (P48426 whole entry, looked up): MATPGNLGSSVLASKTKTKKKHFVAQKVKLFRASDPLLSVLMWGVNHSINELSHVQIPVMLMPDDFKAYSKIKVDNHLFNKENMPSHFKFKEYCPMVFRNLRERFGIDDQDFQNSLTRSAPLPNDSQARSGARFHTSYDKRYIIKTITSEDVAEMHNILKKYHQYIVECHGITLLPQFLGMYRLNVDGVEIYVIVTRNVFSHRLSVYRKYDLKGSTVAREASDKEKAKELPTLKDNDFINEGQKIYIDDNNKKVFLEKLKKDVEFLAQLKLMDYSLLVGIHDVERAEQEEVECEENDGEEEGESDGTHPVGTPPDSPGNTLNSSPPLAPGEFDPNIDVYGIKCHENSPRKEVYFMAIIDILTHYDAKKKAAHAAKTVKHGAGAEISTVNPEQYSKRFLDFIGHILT
# Sequence of UniProt O95394 (O95394 whole entry, looked up): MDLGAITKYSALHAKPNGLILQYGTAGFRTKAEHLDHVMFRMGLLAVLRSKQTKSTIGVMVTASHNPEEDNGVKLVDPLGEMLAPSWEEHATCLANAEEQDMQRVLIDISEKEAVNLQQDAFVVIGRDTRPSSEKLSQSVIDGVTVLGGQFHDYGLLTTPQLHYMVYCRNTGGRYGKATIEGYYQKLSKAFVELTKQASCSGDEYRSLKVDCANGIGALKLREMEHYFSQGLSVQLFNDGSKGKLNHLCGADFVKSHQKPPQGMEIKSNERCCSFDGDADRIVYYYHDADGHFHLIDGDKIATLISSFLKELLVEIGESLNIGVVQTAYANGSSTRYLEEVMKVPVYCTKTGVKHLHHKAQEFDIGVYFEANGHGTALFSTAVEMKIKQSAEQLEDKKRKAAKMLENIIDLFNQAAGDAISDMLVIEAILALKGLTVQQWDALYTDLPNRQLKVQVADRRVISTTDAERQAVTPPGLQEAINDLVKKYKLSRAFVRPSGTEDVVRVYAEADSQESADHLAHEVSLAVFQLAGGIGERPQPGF
# Sequence of UniProt O75340 (O75340 whole entry, looked up): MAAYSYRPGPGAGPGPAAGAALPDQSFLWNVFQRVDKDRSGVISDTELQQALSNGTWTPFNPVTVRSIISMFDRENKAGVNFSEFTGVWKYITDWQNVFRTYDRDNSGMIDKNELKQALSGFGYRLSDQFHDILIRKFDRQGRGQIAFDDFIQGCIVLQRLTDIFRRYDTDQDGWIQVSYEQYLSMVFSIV
# Sequence of UniProt Q7Z7A4 (Q7Z7A4 whole entry, looked up): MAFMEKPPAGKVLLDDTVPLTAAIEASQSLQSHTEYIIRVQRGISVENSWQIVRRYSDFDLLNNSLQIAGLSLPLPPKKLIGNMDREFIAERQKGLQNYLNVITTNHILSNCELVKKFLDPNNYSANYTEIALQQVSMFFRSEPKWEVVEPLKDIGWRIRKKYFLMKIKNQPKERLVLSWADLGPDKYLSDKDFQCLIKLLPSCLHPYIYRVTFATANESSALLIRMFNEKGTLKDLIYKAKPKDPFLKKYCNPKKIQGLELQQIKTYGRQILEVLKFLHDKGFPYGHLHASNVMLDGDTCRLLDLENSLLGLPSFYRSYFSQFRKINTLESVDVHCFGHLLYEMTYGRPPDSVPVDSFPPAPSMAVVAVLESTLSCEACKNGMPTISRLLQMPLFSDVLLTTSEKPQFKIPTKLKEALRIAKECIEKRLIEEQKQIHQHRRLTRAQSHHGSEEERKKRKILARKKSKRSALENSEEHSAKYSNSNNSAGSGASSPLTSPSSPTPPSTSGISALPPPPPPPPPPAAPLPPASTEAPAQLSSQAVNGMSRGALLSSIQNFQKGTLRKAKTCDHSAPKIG
# Sequence of UniProt P06737 (P06737 whole entry, looked up): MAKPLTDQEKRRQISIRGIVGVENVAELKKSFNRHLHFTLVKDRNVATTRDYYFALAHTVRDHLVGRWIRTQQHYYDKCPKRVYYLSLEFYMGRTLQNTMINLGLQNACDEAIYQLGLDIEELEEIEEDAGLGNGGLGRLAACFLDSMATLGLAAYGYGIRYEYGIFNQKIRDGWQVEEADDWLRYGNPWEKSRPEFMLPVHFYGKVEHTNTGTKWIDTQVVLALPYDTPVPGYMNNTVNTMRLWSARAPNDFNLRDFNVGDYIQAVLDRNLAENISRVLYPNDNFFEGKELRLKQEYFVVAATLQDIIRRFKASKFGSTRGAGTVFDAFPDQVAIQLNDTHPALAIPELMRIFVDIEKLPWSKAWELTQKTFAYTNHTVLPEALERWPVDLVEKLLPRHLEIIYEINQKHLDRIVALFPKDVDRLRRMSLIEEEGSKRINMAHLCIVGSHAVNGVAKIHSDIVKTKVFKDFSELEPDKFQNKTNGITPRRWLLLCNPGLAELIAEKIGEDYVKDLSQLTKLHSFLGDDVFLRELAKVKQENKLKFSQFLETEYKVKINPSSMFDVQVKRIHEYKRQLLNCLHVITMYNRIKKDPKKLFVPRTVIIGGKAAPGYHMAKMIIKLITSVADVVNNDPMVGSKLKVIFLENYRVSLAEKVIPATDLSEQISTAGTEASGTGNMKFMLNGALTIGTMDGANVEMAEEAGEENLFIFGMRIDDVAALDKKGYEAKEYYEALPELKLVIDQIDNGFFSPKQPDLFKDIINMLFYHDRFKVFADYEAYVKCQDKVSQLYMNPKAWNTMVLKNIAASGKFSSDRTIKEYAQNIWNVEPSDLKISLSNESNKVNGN
# Sequence of UniProt Q9Y5Y5 (Q9Y5Y5 whole entry, looked up): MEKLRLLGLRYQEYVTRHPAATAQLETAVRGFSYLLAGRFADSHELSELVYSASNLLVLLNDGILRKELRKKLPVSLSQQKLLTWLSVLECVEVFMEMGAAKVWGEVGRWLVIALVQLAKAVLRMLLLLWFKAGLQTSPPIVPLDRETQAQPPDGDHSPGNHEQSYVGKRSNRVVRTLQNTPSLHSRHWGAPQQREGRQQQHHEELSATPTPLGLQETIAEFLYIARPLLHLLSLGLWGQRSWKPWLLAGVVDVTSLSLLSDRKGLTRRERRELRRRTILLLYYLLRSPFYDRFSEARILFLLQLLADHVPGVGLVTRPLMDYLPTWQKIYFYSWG
Target,log2 fold change [1],log2 fold change [2],log2 fold change [3],log2 fold change [4],log2 fold change [5],log2 fold change [6],log2 fold change [7],log2 fold change [8],log2 fold change [9],log2 fold change [10],log2 fold change [11],log2 fold change [12],log2 fold change [13],log2 fold change [14],log2 fold change [15],log2 fold change [16],log2 fold change [17],log2 fold change [18],log2 fold change [19],log2 fold change [20]
PIP4K2A (UniProt P48426),0.172,0.028,0.075,-0.058,-0.065,0.287,0.108,0.076,0.162,-0.013,0.115,-0.03,0.749 (active),-0.068,-0.108,0.074,0.018,-0.067,-0.118,-0.02
PYGL (UniProt P06737),-0.012,-0.008,0.001,0.037,0.047,-0.007,-0.02,0.008,-0.004,0.08,0.004,0.033,-0.143,-0.038,0.055,0.068,-0.031,-0.007,0.019,0.021
PMPCB (UniProt O75439),-0.022,0,0.031,0.024,0.019,0.007,0.023,0.078,-0.014,0.046,0.035,0.008,0.01,0.064,-0.108,0.04,0.012,-0.022,0,0.015
PGM3 isoform 4 (UniProt O95394),0.001,0.094,0.045,0.103,0.092,0.001,0.042,0.064,-0.005,-0.053,-0.007,-0.016,-0.091,0.016,-0.08,-0.097,-0.002,0.012,-0.021,0.02
PEX16 isoform 2 (UniProt Q9Y5Y5),0.081,-0.044,0.147,0.013,0.085,0.06,0.008,-0.004,-0.031,0.051,-0.068,-0.059,-0.025,-0.104,-0.067,-0.407 (active),0.033,-0.052,0.03,0.136
PXK (UniProt Q7Z7A4),0.062,0.019,-0.006,0.022,0.074,0.018,0.251 (active),0.019,0.014,0.004,0.032,0.042,-0.012,0.1,-0.023,-0.201,0.037,0.012,-0.024,0.057
PRKACA (UniProt P17612),0.013,0.033,-0.054,-0.016,-0.034,0.042,0.087,-0.025,-0.142,0.047,0.023,-0.011,-0.038,-0.01,0.01,0.008,0.005,-0.06,-0.07,-0.034
PDCD6 (UniProt O75340),-0.006,0.038,0.066,0.004,0.034,0.02,-0.061,0.029,0.024,-0.048,0.021,-0.05,-0.029,-0.048,-0.097,-0.156,0.018,0.005,0.014,-0.034
